Where “and” joins values, the source holds several entries; their conditions need not be identical. Equal entries are not always repeated. About 5,700 (36%) of roughly 16,000 compounds were called active. Inconclusive results (about 24%) are left out. The list shows a part of the results. Unmarked numbers belong to inactive results. Calls follow the shape of the dose curve; as a rule, active = well fitted curve in the direction sought with a large enough effect; inconclusive = small, poorly fitted or top-dose-only effect, or effect the other way; inactive = no such curve, though single readings can be large or run the other way. Peptide text beside a SMILES is read from it. * marks the point of attachment. Cbz = O=C(OCc1ccccc1)*
molecular target: Cytochrome P450 1A2 (Homo sapiens) (UniProt P05177); experiment: Cytochrome panel assay with activity outcomes; details: recombinant CYP, pro-luciferin dealkylation, luminescence, p450-cyp1a2; series mostly up to 57.1 µM; activity, negative = inhibition: at the top concentration
Sequence (P05177 whole entry, looked up): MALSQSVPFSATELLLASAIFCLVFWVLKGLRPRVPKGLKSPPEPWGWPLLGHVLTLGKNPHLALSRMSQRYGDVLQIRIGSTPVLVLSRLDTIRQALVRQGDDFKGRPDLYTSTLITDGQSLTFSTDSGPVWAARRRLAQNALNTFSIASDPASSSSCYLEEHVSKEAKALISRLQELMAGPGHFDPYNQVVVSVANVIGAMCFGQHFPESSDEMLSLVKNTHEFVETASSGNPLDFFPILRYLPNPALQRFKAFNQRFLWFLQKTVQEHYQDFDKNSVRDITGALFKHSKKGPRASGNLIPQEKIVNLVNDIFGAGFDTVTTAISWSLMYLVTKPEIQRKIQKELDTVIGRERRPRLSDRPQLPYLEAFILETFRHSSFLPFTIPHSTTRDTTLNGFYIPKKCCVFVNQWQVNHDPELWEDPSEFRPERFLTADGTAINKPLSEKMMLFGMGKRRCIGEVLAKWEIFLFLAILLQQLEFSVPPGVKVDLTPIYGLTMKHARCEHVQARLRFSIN
% is scaled to controls: 0 for no effect and ±100 for the full control effect.

Structure (SMILES) | activity, negative = inhibition | AC50
CN(C)C(=O)c1ccc(-c2cncnc2N2CCNCC2)cc1 | 0.554% | –
CCCCNc1c(C(=O)OCC)c(C)nc2c1cnn2CC | – | 63.1 nM (active) and 631 nM (active)
CCOC(=O)c1cnc2c(cnn2CC)c1NN=C(C)C | – | 501 nM (active) and 126 nM (active)
CC(C)CN1CC[C@@]2(CCCN(C(=O)c3csnn3)C2)C1 | -16.6% | –
COc1ccccc1-c1cncnc1NCCc1cnc[nH]1 | – | 1.26 µM (active)
COC(=O)C/C=C\[C@@H](C)[C@@H]1C=C[C@H](OC(C)=O)[C@H](COC(C)=O)O1 | -1.57% [at 11.4 µM] | –
Clc1ccc(Cn2c(CN3CCCC3)nc3ccccc32)cc1 | – | 10 µM (active)
Cc1oc(-c2cccc(Cl)c2)[n+]([O-])c1C | – | 4.47 µM (active)
COC(=O)[C@@]1(Cc2ccc(OC)cc2)[C@@H]2C(=CC(=O)[C@H]2CC(=O)C(=O)N(C)C)CN1C(=O)c1ccccc1 | 1.41% | –
O=C1Nc2ccccc2Nc2ncccc21 | – | 2.24 µM (active)
CCC(=S)/C=C1\Sc2ccc3ccccc3c2N1CCCS(=O)(=O)O | -13.1% | –
O=[N+]([O-])C1=CC=C2C(=NC3(CCCCC3)N2O)C1=NC1CCCCC1 | – | 10 µM (active)
c1ccc(-c2nc(NCc3cccnc3)c3ccccc3n2)cc1 | – | 1.12 µM (active)
Cc1ccccc1-n1ncc2c(SCC(=O)N3c4ccccc4CC3C)ncnc21 (stereo not drawn) | -27.5% | –
c1ccc2c[n+](Cc3ccnc4ccccc34)ccc2c1 | -21.8% [at 2.29 µM] | –
CC(C)(C)[Si](C)(C)c1c2c(nc3ccc(OCc4ccccc4)cc13)-c1cccc(=O)n1C2 | – | 5.01 µM (active)
COC(=O)CCC(NC(=O)OCc1ccccc1)C(=O)NC(CC(C)C)C(=O)OC (stereo not drawn) (Cbz-Glu(OMe)-Leu-OMe; configuration not given here) | 7.39% | –
CCC(=O)Nc1ccc2c(c1)C(=O)c1ccccc1C2=O | – | 0.316 µM (active)
CCOC(=O)N/N=C1/C[C@@H](O)[C@@H](O)[C@@H]2[C@@H]3C(=O)N(c4cccc(Oc5ccccc5)c4)C(=O)[C@H]3CC[C@@H]12 | -6.44% [at 11.4 µM] | –
O=C(c1cnc(-c2ccccc2)s1)c1ccc(Cl)cc1Cl | – | 1.12 µM (active)

Structure (SMILES) | activity, negative = inhibition | AC50
N=c1n(CCN2CCOCC2)c2ccccc2n1CC(=O)c1ccc(Cl)c(Cl)c1 | – | 1.26 µM (active)
CCOc1cc(/C=N/NC(=O)c2cc(C)[nH]n2)ccc1OC(=O)c1ccc([N+](=O)[O-])cc1 | 27.9% | –
CC1CCCC(NC(=O)C2CCN(S(=O)(=O)N3CCOCC3)CC2)C1C (stereo not drawn) | -7.4% | –
COc1cc(Cl)c(C)cc1NC(=O)CNC(=O)Cn1cnc2ccccc2c1=O | -7.13% | –
C=C(CC1([C@@H](NP(=O)(c2ccccc2)c2ccccc2)[C@H]2C[C@@H]2CCCC)CC1)c1ccccc1 | -15.8% | –
Cc1nnc(N(C)C(=O)c2ccccn2)s1 | -21.3% | –
CCN(CC)S(=O)(=O)c1cc(C(=O)Nc2ccccc2C(=O)O)ccc1OC | – | 15.8 µM (active)
c1nc(NC2CCNCC2)c2cc(-c3ccoc3)ccc2n1 | – | 25.1 µM (active)
O=C(OCc1ccccn1)c1ccc(COc2ccccc2Cl)o1 | – | 7.08 µM (active)
CC(C)SC(=N)N | -17.7% | –
COC(=O)c1ccccc1N/C=C1\CCc2c(c(C)nn2-c2ccccn2)C1=O | – | 6.31 µM (active)
CCn1c(CCNC(=O)c2ccc(Cl)cc2Cl)n[nH]c1=S | 2.13% | –
CCc1ccc(N2CC(C)Cn3c2nc2c3c(=O)n(CCN3CCOCC3)c(=O)n2C)cc1 (stereo not drawn) | -20.6% | –
Cc1ccc2nc(SCC(=O)c3ccc4c(c3)OCO4)[nH]c2c1 | – | 1 µM (active)
CCCC1(C)Nc2ccccc2-c2nc3ccccc3n21 (stereo not drawn) | – | 8.91 µM (active)
CNC(=O)c1nnn(Cc2ccccc2)c1NC(=O)C(F)(F)F | -22.4% | –
C=CC[C@@H]1C=C[C@H](ON=C(C)C)[C@H](CO)O1 | 3.87% [at 11.4 µM] | –
CC(=O)OC[C@@H]1O[C@@H](O/N=C2/C[C@@H](O)[C@@H](O)[C@@H]3[C@@H]4C(=O)N(Cc5ccccc5)C(=O)[C@H]4CC[C@@H]23)[C@H](OC(C)=O)[C@H](OC(C)=O)[C@@H]1OC(C)=O | -3.54% [at 11.4 µM] | –
COc1ccccc1-c1cc(NCc2cccnc2)ncn1 | – | 0.316 µM (active)
CCOC(=O)CSc1cc(CS(=O)c2ccc(Cl)cc2)nc(-c2ccccc2)n1 (stereo not drawn) | – | 10 µM (active)

Structure (SMILES) | activity, negative = inhibition | AC50
CC(C)NC(=O)N1CC[C@@]2(CCCN(S(=O)(=O)c3ccccc3)C2)C1 | -2.4% | –
CN(C)c1ncc2nc(-c3ccc(F)cc3)c(=O)n(C[C@H]3CCCO3)c2n1 | – | 2.51 µM (active)
Oc1oc(-c2ccccc2)nc1C=Nc1ccccc1 | – | 0.316 µM (active)
COC(=O)CSc1nnc(CNc2ccc(Cl)cc2)n1-c1ccccc1 | – | 12.6 µM (active)
FC(F)(F)c1nc2ccccc2nc1N/N=C/c1ccc(Cl)cc1 | – | 1.41 µM (active)
CCCn1c(-c2ccccc2)nc2c(=O)n(C)c(=O)[nH]c21 | – | inactive
O=C(N/N=C/c1ccco1)c1ccccn1 | – | 6.31 µM (active)
CS/C(N)=N/N=C/c1ccc([N+](=O)[O-])cc1 | – | 14.1 µM (active)
Cc1c(Br)c([N+](=O)[O-])nn1CC(=O)NCc1ccccn1 | -24% | –
CC(=O)C1=C(NC(=O)c2ccc(F)cc2)CC2C1C2(C)C (stereo not drawn) | – | 0.2 µM (active)
CCC(=O)O[C@@]1(C(=O)CCl)[C@@H](C)C[C@@H]2[C@H]3CCC4=CC(=O)C=C[C@@]4(C)[C@]3(F)[C@@H](O)C[C@@]21C | -9.28% [at 25.6 µM] | –
Cc1ccc(-n2c3c(c(=O)[nH]c2=O)C(C(F)(F)F)(C(F)(F)F)NC(=O)N3)cc1 | 1.93% | –
CC(C)Oc1ccc(/C(O)=C2/C(=O)C(=O)N(Cc3cccnc3)C2c2ccco2)cc1 (stereo not drawn) | -5.23% | –
CN(C)c1ncc2nc(CCc3ccccc3)c(=O)n(CCC#N)c2n1 | – | 2 µM (active)
O=S(=O)(Nc1cccnc1Cl)c1ccc2c(c1)OCCO2 | 1.38% | –
CC(=O)Nc1nc2ccccc2n1Cc1ccccc1 | – | 14.1 µM (active)
O=C(O)c1cc(-c2ccc(-c3ccc(-c4cc(C(=O)O)c5cc(Cl)ccc5n4)cc3)cc2)nc2ccc(Cl)cc12 | -18.1% [at 2.29 µM] | –
Cc1cccc(OCCSCc2nc3ccccc3[nH]2)c1 | – | 2.24 µM (active)
